According to article PMC7819943, “Rice protein-binding microarrays: a tool to detect cis-acting elements near promoter regions in rice”:
Over roughly 39,000 sequences, “fluorescence intensity (a.u.)” has its median near 4,300; the highest 2% begin near 39,000. What follows is part of a selection rich in the highest values, with near analogues and random picks from the rest.

These sequences were tested against T1, OsSMF1 (Oryza sativa, UniProt Q6ZLB0 1-436) (assay: protein-binding microarray (RPBM); PBS, 2% BSA, 51.3 ng/ul salmon testes DNA, 50 uM zinc acetate, 200 nM TF, 25 C, 1 h; high values mean tight binding). Settings: protein: recombinant; tags: N-terminal polyhistidine and DsRed monomer fusion (pET32a); chain copies: 2; label: CyDye5-dUTP incorporated in the synthesized complementary strand; 3' TTTTT single-stranded linker to array surface; dsDNA, one strand shown.
T1 sequence: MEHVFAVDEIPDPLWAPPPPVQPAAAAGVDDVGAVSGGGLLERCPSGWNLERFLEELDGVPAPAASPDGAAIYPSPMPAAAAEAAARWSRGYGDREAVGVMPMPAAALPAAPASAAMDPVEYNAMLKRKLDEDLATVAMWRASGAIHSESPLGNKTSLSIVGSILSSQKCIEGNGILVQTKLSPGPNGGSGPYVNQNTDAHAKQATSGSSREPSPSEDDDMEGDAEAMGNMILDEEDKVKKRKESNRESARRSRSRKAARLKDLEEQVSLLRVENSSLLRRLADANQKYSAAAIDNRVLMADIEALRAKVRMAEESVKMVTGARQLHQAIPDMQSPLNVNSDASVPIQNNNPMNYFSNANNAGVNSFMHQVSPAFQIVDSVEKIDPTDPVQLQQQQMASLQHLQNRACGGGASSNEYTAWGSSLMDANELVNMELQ
How it was run: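 The binding signal is fluorescence intensity per array feature (arbitrary units). Readings came from an Axon 4000B scanner after a washed, 2% BSA-blocked, double-stranded custom Agilent array had been incubated for 1 h at 25 °C with 200 nM protein and 50 µM zinc acetate. The protein was a Ni–NTA-purified transcription factor fused N-terminally to polyhistidine and DsRed, expressed in E. coli BL21-CodonPlus.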

First: TCCCTTGACGGTTTTGGCTGACGTGGCGCCTAGGTGGCTACGGAGTCACCTAGTGCAG
Second: GTTTAATGGGTTGATGTGGCATGCTTACATATAGGTTTTACGGAGTCACCTAGTGCAG
The binding signal of the first is higher: 30000 fluorescence intensity (a.u.) for the first, 5830 fluorescence intensity (a.u.) for the second.

First: TCCCTTGGCAGTATAGGTGGGTGGTTTTGCTTACGTGGCACGGAGTCACCTAGTGCAG
Second: TGGAGGGCAGTTTCGCTGACGTGGCGGTGTTGACCTAGTGCGGAGTCACCTAGTGCAG
The binding signal of the first is higher: 40000 fluorescence intensity (a.u.) for the first, 34200 fluorescence intensity (a.u.) for the second.

First: TTTAGATGGCGGTTTTGGCTGACGTGGCACATATGTGGCTCGGAGTCACCTAGTGCAG
Second: GGCACTATAGATGTTTGGTTTCGCTGACGTGGCATTCTAGCGGAGTCACCTAGTGCAG
The binding signal of the first is lower: 33100 fluorescence intensity (a.u.) for the first, 49000 fluorescence intensity (a.u.) for the second.

Compared with “AACTGGAACCCTTAGCCACTGTGAGGTGTACATCTGACAACGGAGTCACCTAGTGCAG”, “CTAGCCACTGAAGCATGGGTCATGATACAGCAGTTAATATCGGAGTCACCTAGTGCAG” is lower in binding signal: 4990 fluorescence intensity (a.u.) for the first, 3440 fluorescence intensity (a.u.) for the second.

Compared with “CTTATCAAGACTCGTGGCGTGGAAAGCTTTACAGGTGAGGCGGAGTCACCTAGTGCAG”, “ATGCATGACAGCACACCACACATTGACACCACTGAGGCAGCGGAGTCACCTAGTGCAG” is lower in binding signal: 4710 fluorescence intensity (a.u.) for the first, 3260 fluorescence intensity (a.u.) for the second.

First: TTAAAGAAATGGTTGGTGCTGCTCCGACTCCCTGTTTCCTCGGAGTCACCTAGTGCAG
Second: GCCTCTCCTCAAGCGGTGGAGAGCGCGGACGTGGACGTGCCGGAGTCACCTAGTGCAG
The binding signal of the first is higher: 16200 fluorescence intensity (a.u.) for the first, 6520 fluorescence intensity (a.u.) for the second.

Going from “ATTAGGCTCAAAAGATTCGTCTCGCGATTTTCAGACGAGCCGGAGTCACCTAGTGCAG” to “GATTCGTCTCGCGATTTCCATTCAAACTGTGCAATTAGTTCGGAGTCACCTAGTGCAG”, the binding signal falls from 41800 fluorescence intensity (a.u.) to 28000 fluorescence intensity (a.u.).

Compared with “GGCTTAAAAGATTCGTTTCATAATTTACACGCAAACTGTACGGAGTCACCTAGTGCAG”, “GGATTAATTAGTCTCAAAAGATTCGTCTCGCGGTTTCCAGCGGAGTCACCTAGTGCAG” is higher in binding signal: 3890 fluorescence intensity (a.u.) for the first, 29400 fluorescence intensity (a.u.) for the second.

Compared with “TATCAAATTATAGCGCAATTAGGCTCAAAAGATTCAGATTCGGAGTCACCTAGTGCAG”, “AAAAGATTCGTCTCGCAATTTACACGTAACCTGTGTAATTCGGAGTCACCTAGTGCAG” is lower in binding signal: 26600 fluorescence intensity (a.u.) for the first, 7350 fluorescence intensity (a.u.) for the second.

Compared with “GGCTCAAAAGATTCATCTCGCGATTTCCATACAAACTGTACGGAGTCACCTAGTGCAG”, “TGTCAAATCATGACGCAATTAGGCTCAGAAGATTCGTCTCCGGAGTCACCTAGTGCAG” is lower in binding signal: 46300 fluorescence intensity (a.u.) for the first, 4030 fluorescence intensity (a.u.) for the second.

Going from “TTATGATGTAATTAGGCTCAAAAGATTCGTCTCGCAATTTCGGAGTCACCTAGTGCAG” to “GGGTGATTGAATCCTTGTCATCTAGTGTAAGGCATCTTTCCGGAGTCACCTAGTGCAG”, the binding signal falls from 44200 fluorescence intensity (a.u.) to 4510 fluorescence intensity (a.u.).

Compared with “CGGCCTATAAGTACTCCATCCCGCCGGCCGGCCGGTGACTCGGAGTCACCTAGTGCAG”, “ATCTGTTAGGTATTTAATTTATTTTCTTTTGCTATGTCAGCGGAGTCACCTAGTGCAG” is higher in binding signal: 3370 fluorescence intensity (a.u.) for the first, 3880 fluorescence intensity (a.u.) for the second.

First: TAATTCAGCTTAATAAATTCGTCCAGCTGTTTACTGACTGCGGAGTCACCTAGTGCAG
Second: GCTTAATAAATTCGTCTCGCGGTTTAATGTTGGATTCTGTCGGAGTCACCTAGTGCAG
The binding signal of the first is higher: 52800 fluorescence intensity (a.u.) for the first, 3670 fluorescence intensity (a.u.) for the second.

Going from “TTAATGCATACTGACAGCTGTTTATGTGCTTCAAATTTACCGGAGTCACCTAGTGCAG” to “TCTGCCGCCGGCCGCGGCGAGGGATGGCATTGGCGTGGCGCGGAGTCACCTAGTGCAG”, the binding signal falls from 4700 fluorescence intensity (a.u.) to 3550 fluorescence intensity (a.u.).

Going from “GCGCATTGGCGAGGACTGCGACTATCTGGGAAGCGTGAAGCGGAGTCACCTAGTGCAG” to “GCGAGCGGCCAACTGGGAAGGCGGTGGTGAGGACATCGTGCGGAGTCACCTAGTGCAG”, the binding signal falls from 51500 fluorescence intensity (a.u.) to 5400 fluorescence intensity (a.u.).

Compared with “GGTGTCGCGTCGCGTCTGCAGTAGAAATGGAAGCCTGGGGCGGAGTCACCTAGTGCAG”, “AGAAGAAGAGGAAGCTGTGGGTCAGGTGGGTTTCCGCCCACGGAGTCACCTAGTGCAG” is higher in binding signal: 3230 fluorescence intensity (a.u.) for the first, 41300 fluorescence intensity (a.u.) for the second.

Compared with “AGAGGAAGAGGAAGAAGAGGTCATTCCGCCACGTCCCGGACGGAGTCACCTAGTGCAG”, “GGCCCACGCCGGCAGATCAGGTGGGGAGAGAAGCTCCGCCCGGAGTCACCTAGTGCAG” is higher in binding signal: 7090 fluorescence intensity (a.u.) for the first, 14700 fluorescence intensity (a.u.) for the second.

Compared with “GTGGAAAAGCCAAAGGCAAAGGCAAACCACGCGTCTCTCTCGGAGTCACCTAGTGCAG”, “TTCTACTATGTCATTCTAGTACTATATAAAACTACTATGCCGGAGTCACCTAGTGCAG” is lower in binding signal: 17400 fluorescence intensity (a.u.) for the first, 3690 fluorescence intensity (a.u.) for the second.

First: TGAGAGAGAATTGCATTTTATGACATGCCCATATGATGATCGGAGTCACCTAGTGCAG
Second: ATTTAATAACTTCTATGGACAATATGTGCCCTGAAACTACCGGAGTCACCTAGTGCAG
The binding signal of the first is lower: 17600 fluorescence intensity (a.u.) for the first, 48800 fluorescence intensity (a.u.) for the second.

Compared with “ACCTACTAATAACTAGTTAATTGTCTATTGTGCCCCTAGTCGGAGTCACCTAGTGCAG”, “GGAAATAGTAAATAGCTACTACCAAGCCATAAGCTTACTACGGAGTCACCTAGTGCAG” is higher in binding signal: 13700 fluorescence intensity (a.u.) for the first, 17900 fluorescence intensity (a.u.) for the second.

Going from “ACACTACCAATAGCTGGTACTTATTCAGCACAATAAGCTACGGAGTCACCTAGTGCAG” to “GCATATGGGGCATATATACGTACATGACTGAATCATCGTTCGGAGTCACCTAGTGCAG”, the binding signal falls from 46400 fluorescence intensity (a.u.) to 3250 fluorescence intensity (a.u.).

First: ATATGGCATACATGAGAATTTAGAGAATTTACCATCAAATCGGAGTCACCTAGTGCAG
Second: GAACTACTAAACGGTACGTCTTTTCGTTTAAAAGAATATCCGGAGTCACCTAGTGCAG
The binding signal of the first is higher: 45500 fluorescence intensity (a.u.) for the first, 39400 fluorescence intensity (a.u.) for the second.

First: ACTAAACAGATTTTCTTTAAAGTTTATGCAGAAAAGTTTCCGGAGTCACCTAGTGCAG
Second: ATCAAAATAGATTAAAGTTTAGTTTTAACGAAACTAGTTTCGGAGTCACCTAGTGCAG
The binding signal of the first is higher: 5060 fluorescence intensity (a.u.) for the first, 3180 fluorescence intensity (a.u.) for the second.

In the case of “ATTCACTGGAGGTGGTGCATCAGCATCACCAAAGCTAGCACGGAGTCACCTAGTGCAG”, the binding signal is reported as 3970 fluorescence intensity (a.u.).
